Screening results: PubChem, National Center for Advancing Translational Sciences (NCATS)
This excerpt belongs to a sample that is enriched for hits.
ALOX12 inh – ALOX12 (human) lipoxygenase inhibition | P18054 | purified 12hLO, xylenol orange hydroperoxide absorbance | Potency, µM (doses to about 108 µM), for inactives: at the highest dose activity change, negative = inhibition, actives largely listed as inhibitors | 580,000 tested, 1.1% active | AID 1671190; further: potency means the concentration at half of the fitted maximal effect
Target sequence (P18054 whole entry, looked up): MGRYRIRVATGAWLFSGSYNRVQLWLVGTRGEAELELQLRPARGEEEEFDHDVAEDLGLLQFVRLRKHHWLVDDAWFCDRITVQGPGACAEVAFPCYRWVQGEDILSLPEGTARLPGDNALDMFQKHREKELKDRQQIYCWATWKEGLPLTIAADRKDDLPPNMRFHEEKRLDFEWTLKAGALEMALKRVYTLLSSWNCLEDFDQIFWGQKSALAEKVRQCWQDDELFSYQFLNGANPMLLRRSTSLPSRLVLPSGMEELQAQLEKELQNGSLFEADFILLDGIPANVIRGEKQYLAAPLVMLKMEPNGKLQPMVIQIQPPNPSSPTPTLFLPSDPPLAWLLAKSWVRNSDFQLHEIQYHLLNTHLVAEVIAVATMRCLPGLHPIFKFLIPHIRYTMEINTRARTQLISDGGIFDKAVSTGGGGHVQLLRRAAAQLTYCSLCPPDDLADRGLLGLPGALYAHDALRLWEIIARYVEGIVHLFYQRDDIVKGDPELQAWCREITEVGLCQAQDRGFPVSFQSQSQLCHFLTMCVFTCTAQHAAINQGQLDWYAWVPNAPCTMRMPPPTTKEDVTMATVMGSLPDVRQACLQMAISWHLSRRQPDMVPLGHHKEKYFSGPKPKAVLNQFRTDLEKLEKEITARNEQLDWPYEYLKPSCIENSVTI
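Purified human 12hLO at 150 nM in 25 mM Hepes, 0.01% Triton X-100, pH 7.0, preincubated 15 min at room temperature with compound. Reaction started with 40 uM arachidonic acid, 30 min at room temperature. Hydroperoxide measured by Fe-xylenol orange, 573/405 nm absorbance ratio.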
TDP1 cell CPT – growth inhibition of DT40 Tdp1-/-;hTDP1 cells with camptothecin (screen for TDP1 inhibitors); chicken DT40 Tdp1-/-;hTDP1 cells + 20 nM CPT, ATP luminescence, 48 h; Potency, µM (highest dose often 46.2 µM), for the others: at the highest dose activity change, negative = growth inhibition, actives largely listed as inhibitors; 420,000 tested, 12% active; AID 686979; further: potency means the concentration at half of the fitted maximal effect; nearly all actives have a fitted effect of over 55% in size
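Chicken DT40 Tdp1-/- cells complemented with human TDP1, 400 cells/well, exposed to compounds plus 20 nM camptothecin for at least 48 h at 37 C; viability read as ATP content by CellTiter-Glo luminescence.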
IL-1B inflam inh – inhibitors of inflammasome signaling (IL-1 beta secretion) | THP-1 LPS/ATP IL-1B secretion, AlphaLISA, 16 h; hits give low values | activity change, % at 57.5 µM | 360,000 tested, 4.7% active | AID 743279; in the data active means activity change below about -50%; inconclusive means mostly about -30% to -49%
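Secreted IL-1B measured by AlphaLISA bead assay after 16 h compound exposure of THP-1 cells; compounds (final up to 57.5 uM) added 1 h before LPS (250 ng/mL) and ATP (1.25 mM) stimulation; lower signal means less secretion.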
HT1080 IDH1KD tx – toxicity to HT-1080 IDH1 knockdown cells (counter line); 360,000 tested, 2% active; HT-1080 IDH1 knockdown viability, ATP luminescence, 48 h; Potency, µM (titrated, usually from 46.1 µM), for the others: at the top dose activity, negative = toxicity, usual class: cytotoxic; AID 686971;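 further: potency means the concentration at half of the fitted maximal effect; 0% = DMSO wells and -100% = cell-free medium wells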
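Cytotoxicity counter-line: IDH1KD HT-1080, 48 h, CellTiter-Glo. Curves classed by r2, magnitude and activity.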
HT1080NT lethal – kills 2HG-producing HT-1080-NT fibrosarcoma cells; AID 686970; HT-1080-NT fibrosarcoma viability, CellTiter-Glo ATP luminescence, 48 h; Potency, µM (top dose mostly 46.1 µM), for the others: at the highest dose activity, negative = less viability, actives largely listed as cytotoxic; 360,000 tested, 1.6% active;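 further: NT is the 2HG producing partner of a matched IDH1 knockdown line; potency means the concentration at half of the fitted maximal effect; 0% = DMSO-treated cells and -100% = media-only wells without cells; nearly all actives have a fitted effect of over 55% in size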
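A 48-hour cytotoxicity screen used HT-1080-NT cells plated 2 hours before compound delivery. ATP-based CellTiter-Glo luminescence measured viability, normalized to DMSO and no-cell controls.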
TDP1 cell noCPT – qHTS for Inhibitors of human tyrosyl-DNA phosphodiesterase 1 (TDP1): qHTS in cells in absence of CPT. Potency, µM (titrated, usually from 46.2 µM), for inactives: top-dose activity change, negative = growth inhibition, hits mostly inhibitors. DT40 Tdp1-/- hTDP1 cells, no CPT, ATP luminescence, 48 h. 420,000 tested, 15% active; further: potency means the concentration at half of the fitted maximal effect; nearly all actives have a fitted effect of over 55% in size
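A cellular qHTS used chicken DT40 cells lacking endogenous Tdp1 but carrying stably transfected human TDP1. Compounds were applied without camptothecin, and cell growth kinetics were judged by ATP-dependent luminescence after ≥48 hr.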
The depositor's hits bear a star; ? = inconclusive; / = no result shown; [ ] = another dose, or the depositor's remark. Unless noted, the call rests on the fitted dose curve; in most records, active means well fitted curve in the direction sought with a large enough effect; inconclusive means small, poorly fitted or top-dose-only effect, or another doubt; inactive means no such curve, though single readings can be large; an effect the other way counts as inactive or inconclusive. Unless noted, on the % scale 0 is the no-effect control and ±100 the full control effect.

SMILES | ALOX12 inh | TDP1 cell CPT | IL-1B inflam inh | HT1080 IDH1KD tx | HT1080NT lethal | TDP1 cell noCPT
O=C(Cn1c(COc2ccccc2)nc2ccccc21)Nc1cc(Cl)cc(Cl)c1 | ? | 18µM* | 7 | ? | ? | ?
O=C(COc1ccc2nc3n(c(=O)c2c1)CCC3)NC1CCCC1 | 13% | / | / | / | / | /
COC(=O)C1=C(C)NC(C)=C(C(=O)OCCc2ccc(N3CCN(C(c4ccccc4)c4ccccc4)CC3)cc2)C1c1cccc([N+](=O)[O-])c1 (centres undefined) | -9%[22.9 µM] | / | / | / | / | /
CC1(C(=O)NS(C)(=O)=O)CCN1C(=O)Cc1ccc(-c2ccccc2)cc1 (centres undefined) | ? | -11% | 5 | 9% | ? | -4%
C[C@@]1(O)CCN(C(=O)CN)C[C@@H]1Cc1ccccc1 | 44% | / | / | / | / | /
COc1ccc(CCNC(=O)C(=O)NCc2n[nH]c(=O)c3ccccc23)cc1 | -3% | / | / | / | / | /
Fc1ccccc1CC1CCN(CC2[C@H]3CNC[C@@H]23)CC1 (some centres undefined) | -21% | / | / | / | / | /
O=C(Nc1ccc(Cc2ccncc2)cc1)C1CCC(N2C(=O)C3C4C=CC(C5CC45)C3C2=O)CC1 (centres undefined) | -12% | 18µM* | 0 | ? | ? | 15µM*
CCC(=O)Oc1ccc(C(=O)Nc2ccc(-c3nc4cc(C)ccc4o3)cc2)cc1 | 23% | / | / | / | / | /
COc1ccc(N2CCN(C(=O)c3ccc(Cn4nc(C)c([N+](=O)[O-])c4C)o3)CC2)cc1 | 479% | ? | -12 | -19% | ? | 13µM*
Cc1cc(C)n(-c2nc3c(c(=O)n(CC(N)=O)c(=O)n3C)n2Cc2ccc(F)cc2)n1 | 38% | / | / | / | / | /
CC(C)Oc1ccc(C(=O)CCN2CCOCC2)cc1 | ? | 3.3µM* | 1 | -10% | -22% | 3.7µM*
C=CCc1ccc(O)c(-c2ccc(O)c(CC=C)c2)c1 | ? | ? | ? | -6% | -1% | 18µM*
C[C@H]1[C@@H]2[C@@H](O)C([C@H](C)C(=O)NCc3cccs3)CC[C@@]2(C)CC[C@@H]1NC(=O)C1CCCCC1 (some centres undefined) | 54% | / | / | / | / | /
COCCCNC(=O)N1CC(c2nc(CCOCC3CCOCC3)no2)C1 | 38% | / | / | / | / | /
CCOc1cc(C(=O)N2CCC(CC3CC(c4cccc(Br)c4)=NO3)(C(=O)NCC3CCCCC3)CC2)cc(OCC)c1OCC (centres undefined) | -2% | ? | ? | 1% | 1% | 21µM*
Cc1ccc(C(=O)NCC(c2ccc3c(c2)OCO3)N2CCN(C)CC2)cc1C (centres undefined) | ? | -4% | / | / | / | -30%
O=C(Cc1ccc2c(c1)OCO2)N1CCCn2nc(C(O)CO)cc2C1 (centres undefined) | 11% | / | / | / | / | /
CC1CCN(CC(O)COCCC23CC4CC(CC(C4)C2)C3)CC1 (centres undefined) | -6%[57.4 µM] | 21µM* | ? | ? | ? | 21µM*
Cc1ccc(C)c(CN2CCC(CNS(=O)(=O)c3csc(C(N)=O)c3)CC2)c1 | -9% | / | / | / | / | /
O=C(NNC(=O)C(c1ccccc1)c1ccccc1)c1ccccc1O | -19% | 18µM* | 49 | ? | -16% | ?
CC(=O)C1=C(C)N(Cc2ccc(Cl)cc2)C(=S)NC1c1ccc(Cl)cc1 (centres undefined) | 45µM* | / | / | / | / | /
CCOc1ccc(Cn2c(CNS(=O)(=O)c3ccc(CC)cc3)nc3cccnc32)cc1 | -23% | ? | / | / | / | ?
CN1CC(=O)N(c2ccccc2F)Cc2c1ncnc2N1CCCCC1 | 38% | / | / | / | / | /
CC1=C(C(=O)OC(C)C)C(C)C(C(=O)OC(C)C)=C(C)N1 | -15% | 11µM* | ? | 3% | 6% | ?
SMILES | ALOX12 inh | TDP1 cell CPT | IL-1B inflam inh | HT1080 IDH1KD tx | HT1080NT lethal | TDP1 cell noCPT
Cc1cc(Br)cn2c(Cc3ccccc3)c(-c3ccc(Cl)cc3)nc12 | 0% | -2% | 69 | 7% | 15% | -20%
Cc1nc2c(c(SCC(=O)Nc3ccccc3C(F)(F)F)n1)CCC2 | -16% | ? | / | / | / | 21µM*
Cc1cc(OCC[N+]2(C)CCCCC2)nc2ccccc12 | -49% | ? | 4 | 6% | 14% | 21µM*
CC1(c2ccccc2)N(Cc2cccnc2)C(=O)OC12CCN(C(=O)Cc1ccc3c(c1)OCO3)CC2 (centres undefined) | 23% | / | / | / | / | /
CCOC(=O)CSc1nc2ccc(NC(=O)c3ccc(Cl)cc3)cc2s1 | -4% | -27% | / | / | / | ?
Cc1ccc(CNC(=O)Nc2c(NCc3ccccc3)c3ccccc3oc2=O)cc1 | -27% | / | / | / | / | /
CCOc1ccc(-c2nnc3ccc(SCC(=O)Nc4nc5ccccc5s4)nn23)cc1 | -25% | ? | 15 | -5% | -2% | 18µM*
CC(C)(C)c1ccc(C(=O)NNC(=S)NCc2ccco2)cc1 | 114% | ? | 15 | -13% | -2% | 23µM*
Cc1ccc(-c2csc(NC(=O)c3cccc(S(=O)(=O)N4CCN(C)CC4)c3)n2)cc1 | 0% | ? | 15 | -10% | -8% | 18µM*
CCOc1ccccc1N(C)S(=O)(=O)c1ccc2c(c1)CC(C)N2C(=O)C1CC1 (centres undefined) | 4% | 23µM* | -4 | 15µM* | ? | 16µM*
CCOCC(=O)NC1CCc2cc(OC)c(OC)c(OC)c2-c2ccc(SC)c(=O)cc21 (centres undefined) | ? | 0.015µM* | 0 | ? | 0.012µM* | 0.16µM*
